Compound activity: PubChem, several laboratories
Compounds with a hit are over-represented: about 3.3% of the library has one in this group of screens.
697 NFkB inh = inhibitors of the PMA/ionomycin-induced NF-kB reporter in 697 B cells; 697 B-cell NF-kB luciferase reporter, 16 h; inhibition, % at 4 µM; 0.33% of 330,000 active; AID 435022; in the data active means inhibition above about 35%
SMARCA2 act = activators of SMARCA2 function; MG213 cells, MMTV-luciferase reporter, dexamethasone, overnight; activation, % at 9.1 µM; 1% of 370,000 active; in the data active means activation above about 7.8%;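 further: 0% = vehicle wells and 100% = reference activator wells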
esBAF inh = blocks esBAF chromatin remodeling in mouse ES cells; 2% of 350,000 active; Bmi1-luciferase knock-in reporter, 24 h; 100% = twice the neutral-well signal; reporter increase, % at 12.5 µM; in the data active means activation above about 40%;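 further: 0% = median of the plate's neutral control wells and 100% = double that signal; a rise in the Bmi1 reporter signal indicates esBAF inhibition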
Jurkat NFkB inh = lowers PMA/ionomycin-induced NF-kB signal in Jurkat cells. AID 435003. inhibition, % at 4 µM. PMA/ionomycin-induced NF-kB luciferase reporter, luminescence. 0.53% of 330,000 active; in the data active means inhibition above about 50%
Gli-Sufu block = Gli-Sufu pathway antagonism | Sufu-KO-LIGHT fibroblasts, Gli luciferase reporter luminescence | inhibition, % at 5 µM | 0.74% of 340,000 active;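 active means inhibition above about 55%, limit read from the data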;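 further: 0% = DMSO-treated cells and 100% = wells with medium but no cells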
An asterisk follows results filed as active.

For CCc1nc2oc3ccccc3c(=O)c2c(=O)n1-c1ccc(C)cc1 the results were 697 NFkB inh -116, SMARCA2 act 4, Jurkat NFkB inh -91 and Gli-Sufu block -12.
For C[C@H](CO)N1C[C@H](C)[C@H](CN(C)Cc2ccc3c(c2)OCO3)Oc2ccc(NC(=O)C3CC3)cc2C1=O the results were esBAF inh 1.
CN(C)CCNC(=O)c1coc(=O)c(Br)c1 was read as 697 NFkB inh -26, SMARCA2 act 0, esBAF inh 3, Jurkat NFkB inh -1 and Gli-Sufu block -10.
`O=C(Nc1ccccc1C(=O)O)c1ccc(NC(=O)C2CC2)cc1` gave 697 NFkB inh 16, SMARCA2 act -1, esBAF inh -10, Jurkat NFkB inh 13 and Gli-Sufu block 3.
For COc1ccc(CCN2CC(C(=O)NCCc3ccc(F)cc3)CCC2=O)cc1 (stereo not drawn) the results were 697 NFkB inh -4, SMARCA2 act 1, esBAF inh 0, Jurkat NFkB inh -12 and Gli-Sufu block 4.
`Cc1ccc(NC(=O)c2noc3c2CCc2ccccc2-3)cc1` gave 697 NFkB inh -52, SMARCA2 act 0, esBAF inh 60*, Jurkat NFkB inh -74 and Gli-Sufu block -65.
`C[C@@H]1CN([C@@H](C)CO)C(=O)c2cccc(NS(=O)(=O)c3cccs3)c2O[C@H]1CN(C)S(=O)(=O)c1ccc(Cl)cc1` gave esBAF inh -4.
For O=C(Nc1ccc(Br)cc1)C1Cc2ccccc2O/C1=N\O (stereo not drawn) the results were 697 NFkB inh -35, SMARCA2 act 3, esBAF inh 55*, Jurkat NFkB inh -77 and Gli-Sufu block -14.
For CO[C@H]1CN(C)C(=O)c2cc(NC(=O)c3ccc4c(c3)OCO4)ccc2OC[C@H](C)NC[C@H]1C the results were esBAF inh -1.
C/C(=N\N=C(/N)c1nonc1N)c1ccc2c(c1)OCO2 was read as 697 NFkB inh -185, SMARCA2 act 5, esBAF inh 61*, Jurkat NFkB inh -94 and Gli-Sufu block -88.
`CNC[C@H]1Oc2ccc(NC(=O)Cc3cn(C)c4ccccc34)cc2C(=O)N([C@@H](C)CO)C[C@@H]1C` gave esBAF inh 1.
Screening CCSc1nnc(Nc2ccc(C)cc2)s1 returned 697 NFkB inh -62, SMARCA2 act 6, esBAF inh 83*, Jurkat NFkB inh -80 and Gli-Sufu block -61.
Screening C[C@@H]1CN([C@H](C)CO)C(=O)c2cc(N(C)C)ccc2O[C@@H](C)CCCCO[C@@H]1CN(C)C(=O)Nc1cccc2ccccc12 returned esBAF inh -3.
Cc1sc2cc3c(c(C(=O)c4ccccc4)[n+]2c1C)-c1cccc2cccc-3c12 was read as SMARCA2 act -9 and Gli-Sufu block 70*.
`Cc1cc2c(=Cc3ccc(N(C)C)cc3)c3ccccc3n2[n+]1C` gave SMARCA2 act -8 and Gli-Sufu block 83*.
For O=C(c1ccco1)N1CCN(C(=O)c2ccco2)CC1 the results were SMARCA2 act -3.
Screening CCN(Cc1ccncc1)C(=O)c1cc(COc2ccc(OC)cc2Cl)on1 returned 697 NFkB inh -107, SMARCA2 act 0, esBAF inh 72*, Jurkat NFkB inh -63 and Gli-Sufu block -62.
Screening Cc1ccc(S(=O)(=O)N(C)C[C@H]2Oc3c(NC(=O)C4CCCCC4)cccc3C(=O)N([C@@H](C)CO)C[C@H]2C)cc1 returned esBAF inh 1.
`Cc1ccc(S(=O)(=O)N(C)C[C@@H]2Oc3ccc(NS(=O)(=O)c4ccccc4)cc3C(=O)N([C@@H](C)CO)C[C@H]2C)cc1` gave esBAF inh 2.
`COc1cc(C=NNc2ccccc2)ccc1OC(=O)c1ccccc1` gave SMARCA2 act -1 and esBAF inh 41*.
`COc1cccc(NC(=O)c2ccc3c(c2)N(C)CCS3)c1` gave 697 NFkB inh -15, SMARCA2 act 4, esBAF inh 51*, Jurkat NFkB inh -130 and Gli-Sufu block -93.
`O=C(C[C@H]1CC[C@@H]2[C@H](COC[C@H](O)CN2C(=O)c2ccccc2)O1)Nc1ccc(-c2ccccc2)cc1` gave esBAF inh 15.
For C=CCc1ccc(OCc2ccc(C(=O)Nc3ccc(NC(C)=O)cc3)o2)c(OC)c1 the results were 697 NFkB inh -8, SMARCA2 act 5, esBAF inh 47*, Jurkat NFkB inh -16 and Gli-Sufu block -87.
`O=[N+]([O-])c1ccc(-c2cnc3ccccc3n2)cc1` gave 697 NFkB inh -71, SMARCA2 act 1, esBAF inh 55*, Jurkat NFkB inh -60 and Gli-Sufu block -64.
Fc1ccc(-n2c(-c3ccco3)nc3nc4ccccc4nc32)cc1 was read as 697 NFkB inh 14, SMARCA2 act 1, esBAF inh -7, Jurkat NFkB inh 4 and Gli-Sufu block 1.
Screening Oc1ccc(Br)cc1/C=N/n1cnc2ccccc21 returned 697 NFkB inh -30, SMARCA2 act 3, esBAF inh 53*, Jurkat NFkB inh -61 and Gli-Sufu block 10.
C[C@@H](NC(=O)C[C@@H]1C[C@H]2c3cc(NC(=O)CC4CC4)ccc3O[C@H]2[C@H](CO)O1)c1ccccc1 was read as esBAF inh -3.
For O=C(Cn1cnc2ccccc2c1=O)c1ccccc1 the results were 697 NFkB inh 1, SMARCA2 act 5, esBAF inh 29, Jurkat NFkB inh -1 and Gli-Sufu block -22.
`COc1ccccc1Nc1nc(N)nc(CSC(=S)N2CCC(C)CC2)n1` gave 697 NFkB inh -1, SMARCA2 act -1, Jurkat NFkB inh -1 and Gli-Sufu block -9.
`CO[C@@H]1CN(C)C(=O)c2ccc(NC(=O)Nc3ccccc3F)cc2OC[C@@H](C)N(C(=O)c2cnccn2)C[C@H]1C` gave esBAF inh 2.
COc1cccc2sc(Nc3nc4ccc(NC(C)=O)cc4s3)nc12 was read as SMARCA2 act 5, esBAF inh 48* and Gli-Sufu block 29.
Screening Nc1ccc(Nc2nc(-c3cc4ccccc4oc3=O)cs2)cc1 returned 697 NFkB inh 3, SMARCA2 act 2, esBAF inh 81*, Jurkat NFkB inh -16 and Gli-Sufu block -4.
`Cn1c(=O)c2c(O)c(Cc3ccccc3)c(=O)[nH]c2n(C)c1=O` gave 697 NFkB inh -23, SMARCA2 act 0, esBAF inh 53*, Jurkat NFkB inh -5 and Gli-Sufu block 0.
For COc1ccc(NC(=O)CN(C)C(=O)c2c(-c3ccccc3Cl)noc2C)cc1 the results were 697 NFkB inh 13, SMARCA2 act 0, esBAF inh 1, Jurkat NFkB inh 1 and Gli-Sufu block -9.
Screening CC(C)(C)c1cc2nc(NCc3cccc(Cl)c3)ccn2n1 returned SMARCA2 act -6 and esBAF inh 7.
Screening C=CCSc1cc(C)nc2c(-c3ccccc3)cnn12 returned 697 NFkB inh -201, SMARCA2 act 8, Jurkat NFkB inh -125 and Gli-Sufu block -51.
